# Screening data deposited in PubChem by several laboratories.
# Anthrax LF inh2 = inhibitors of Bacillus anthracis lethal factor protease; multiplex microsphere protease cleavage assay, LF; inhibition, % at 10 µM; actives 0.12% (n = 360,000); AID 588501; further: plate controls were buffer without enzyme for full effect and enzyme alone for no effect
# BoNT A protease = blocks Botulinum neurotoxin A light chain protease; actives 0.17% (n = 360,000); multiplex microsphere protease substrate cleavage, flow cytometry; AID 588499; inhibition, % at 10 µM; further: plate controls were buffer without enzyme for full effect and enzyme alone for no effect
# 3CLpro inhibitor = SARS-CoV 3CLpro protease inhibition; AID 1706; recombinant SARS-CoV 3CLpro, quenched FRET peptide cleavage; inhibition, % at 6 µM; actives 0.14% (n = 290,000); P0C6X7; in the data active means inhibition above about 12%
# Autofluor counter = flagged as autofluorescent in microsphere protease counterscreen | compound autofluorescence counterscreen, microsphere flow cytometry; hits give high values | fluorescence intensity (test concentration not listed) | actives 3.1% (n = 360,000) | AID 624483; in the data active means fluorescence intensity above about 16000; inconclusive means no clear call, values can overlap the other calls
# BoNT F protease = inhibitors of Botulinum neurotoxin F light chain protease; inhibition, % at 10 µM; Multiplex microsphere protease cleavage assay, flow cytometry; AID 588497; actives 0.22% (n = 360,000); in the data active means inhibition above about 35%, passing the limit was not always enough; inconclusive means no clear call, values can overlap the other calls; further: plate controls were buffer without enzyme for full effect and enzyme alone for no effect
# DUSP3 inh = blocks human VHR1 dual specificity phosphatase. recombinant VHR phosphatase, pNPP absorbance. actives 0.52% (n = 290,000). inhibition, % at 13.3 µM; in the data active means inhibition above about 50%
# Target sequence (P51452 whole entry, looked up): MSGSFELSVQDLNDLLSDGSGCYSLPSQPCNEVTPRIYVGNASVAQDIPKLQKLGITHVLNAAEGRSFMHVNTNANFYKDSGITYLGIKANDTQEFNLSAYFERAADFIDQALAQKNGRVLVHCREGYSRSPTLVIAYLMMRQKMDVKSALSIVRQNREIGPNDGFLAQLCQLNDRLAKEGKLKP
# * hit, by the source's call; ? = inconclusive; · = no result shown. Shown are actives, neighbours in structure and some others; about 3.9% of the full set was active somewhere. Unless noted, no stated cut-off is given here; in the data, active means inhibition above about 30%; inconclusive means no clear call, values can overlap the other calls; inactive means below that.
SMILES,Anthrax LF inh2,BoNT A protease,3CLpro inhibitor,Autofluor counter,BoNT F protease,DUSP3 inh
CC(C)CCn1c(COc2ccccc2)nn(CCC#N)c1=S,3.8,-2.4,5.1,3155,10.4,2.4
O=C(NCCN1CCCCC1)c1cc(Cl)ccc1Cl,-7.7,-1.9,1.6,3998,14.1,20.4
COc1ccc(N2C(=O)NC(=O)/C(=C/c3cccc(OC(=O)c4cccs4)c3)C2=O)cc1Cl,·,·,2.3,·,·,2.1
CC(=O)c1c(C)[nH]c(C(=O)COc2cc(C)cc(C)c2)c1C,-5.0,2.2,-3.4,21911*,0.2,42.0
Cc1ccc(CN(C(=O)c2cc3ccccc3oc2=O)C2CCS(=O)(=O)C2)cc1 (stereo not given),0.7,1.6,2.5,21783*,3.8,3.6
CCOC(=O)C1=C(C)N=c2s/c(=C/c3ccc(OCC(=O)O)c(OC)c3)c(=O)n2C1c1ccc(Cl)cc1 (stereo not given),-21.5,-1.4,·,4913,?,·
CC(Sc1nc(-c2ccco2)nc2c1c(=O)n(C)c(=O)n2C)C(=O)O (stereo not given),-3.6,-0.6,0.8,4724,-4.0,21.3
NC(=O)NC(=O)C(c1ccccc1)N1CCN(S(=O)(=O)Cc2ccccc2)CC1 (stereo not given),-7.7,0.4,·,2732,-6.5,·
Cc1ncc(CC(=O)n2cc(C(=O)c3cc(F)ccc3O)cn2)s1,0.5,?,2.8,24032*,-1.6,16.8
O=C(NCCCO)NC12CC3CC(CC(C3)C1)C2,-0.6,2.7,-5.0,19797*,5.2,24.3
Cc1ccc(CSCCNC(=O)c2ccc(Cl)c(S(=O)(=O)N3CCOCC3)c2)cc1,-2.0,0.7,5.8,20110*,-1.9,35.2
COc1ccc(CNc2nc3c(c(=O)n(Cc4ccc(Br)cc4)c(=O)n3C)n2C)cc1,-4.7,-1.9,-3.4,20995*,-5.6,31.8
CC(C)(C)OC(=O)[C@H](Cc1ccccc1)NC(=O)c1nc[nH]c1C(=O)N[C@@H](Cc1ccccc1)C(=O)OC(C)(C)C,2.2,0.2,·,2803,-3.7,-0.3
CCCCNc1nccnc1-c1cccc(C=O)c1,-5.4,-0.2,·,3971,-0.7,·
CCc1nnc(NS(=O)(=O)c2ccc(NC(=O)/C=C/C(=O)O)cc2)s1,1.7,-1.2,5.7,4099,?,6.1
CCCCOC(=O)c1ccc(NC(=O)c2ocnc2C)cc1,-0.1,?,1.0,24702*,-4.4,25.6
COc1ccc(N=NC2=C(O)CC(C)(C)CC2=O)c(OC)c1,-2.2,0.6,2.7,9291,-0.4,52.9*
O=C(COc1ccc(Cl)cc1)NCc1cn2cc(Cl)ccc2n1,0.1,0.1,6.3,4019,-2.7,12.9
O=C(Nc1ccc(N=Nc2ccccc2)c(NC(=O)C2CCCO2)c1)C1CCCO1 (stereo not given),0.9,-0.7,-0.8,2111,-8.0,-11.7
O=C1c2ccccc2C(=O)N1CCSc1ccccc1,?,?,2.1,?,-5.0,55.3*
O=C(Nc1ccnn1C1CCN(C(=O)c2cccc(Cl)c2)CC1)C1CCOC1 (stereo not given),-9.7,-1.5,0.8,6359,2.7,2.5
O=C(COC(=O)Cn1cnc2ccccc21)NCc1ccc(F)cc1,-1.3,0.0,0.7,4068,-4.9,1.8
Cc1nc2ccccc2n1/N=C/c1cccnc1,-3.5,-3.2,-3.1,24451*,-3.3,-10.8
CC(=O)Nc1ccc(S(=O)(=O)NC(C)C(=O)NCCc2ccc(F)cc2)cc1 (stereo not given),1.5,-0.6,-2.1,3896,-4.2,22.2
C=CCn1c(=O)c2c3c(sc2n2c(Nc4ccc(C(=O)OCC)cc4)nnc12)CCCC3,1.0,-3.3,9.4,17959*,-8.4,21.8
SMILES,Anthrax LF inh2,BoNT A protease,3CLpro inhibitor,Autofluor counter,BoNT F protease,DUSP3 inh
CCCCn1c(O)c(C(C)=NC(Cc2c[nH]c3ccccc23)C(=O)OC)c(=O)[nH]c1=O (stereo not given),0.4,-2.9,-1.4,20728*,-2.9,9.9
CCOC(=O)c1cnc(-n2nc(C)cc2C)nc1NC1CCCC1,19.4,0.6,7.7,3914,?,32.9
Cc1cc(/N=C/C=C2\N(C)c3ccccc3C2(C)C)n(CCC#N)n1,-3.4,-0.9,-9.2,8254,-13.8,21.3
Cc1nn(-c2cccc(Cl)c2)c2nc(-c3ccco3)cc(C(=O)O)c12,·,·,5.8,·,·,-12.3
C=CCONC(=O)c1cc(OCC(F)(F)F)ccc1OCC(F)(F)F,-2.0,-3.2,-2.0,24141*,-3.0,16.8
CCC(CC)C(=O)NCCc1ccc(S(N)(=O)=O)cc1,1.1,3.9,-3.6,21021*,5.6,17.2
O=C(Nc1ccc(Br)cn1)c1ccc(Cl)s1,1.4,0.3,-4.4,5691,2.8,52.0*
Cc1ccc(N(C)C(=O)N2CCN(S(=O)(=O)c3ccc(C)c(C)c3)CC2)cc1,-0.9,-6.4,4.0,24506*,-9.1,28.3
COc1ccccc1N1CCN(Cc2ccco2)CC1,-2.6,3.1,-4.4,7355,10.7,20.0
Cc1ccc(NC2SC(=O)N(CC(=O)O)C2=O)cc1 (stereo not given),-0.5,0.5,-1.8,7017,-0.9,14.6
CC(C)n1c(NCc2cc(Cl)ccc2O)nc2ccccc21,-6.8,-1.4,-3.7,6473,-18.9,54.5*
O=C(c1ccccc1)C(Nc1cccc([N+](=O)[O-])c1)c1ccccc1 (stereo not given),0.4,1.8,·,3601,2.8,·
C#CCN(C(=O)c1ccc(OC2CCN(C(=O)CCOC)CC2)cc1)C1CCCCC1,-10.6,-3.8,-0.4,3877,-25.0,52.8*
CCOC(=O)c1c(NC(=O)c2ccc(N3C(=O)[C@@H]4[C@H](C3=O)[C@H]3C=C[C@@H]4C3)cc2)sc2c1CCCC2,1.0,0.7,-0.7,2476,4.6,19.2
CSc1ccc(CN2CCC(C)(Oc3ccc(C(C)=O)cc3)C2)cc1 (stereo not given),-10.2,-0.3,·,4174,-5.1,·
O=C(COC(=O)CCN1C(=O)/C(=C\C=C\c2ccccc2)SC1=S)Nc1ccc(Br)cc1,26.9,41.3*,-1.0,4781,14.2,-21.5
c1nc(N2CCCCCC2)c2[nH]cnc2n1,3.6,-0.5,-2.8,5711,-0.5,27.8
CCOC(=O)c1cnc(-n2nc(C)cc2C)nc1N(C)C,-1.0,0.4,-1.3,22817*,1.6,11.8
Fc1ccccc1OCCSc1nnnn1-c1ccccc1,-2.0,-1.7,5.0,20510*,-2.4,-31.1
CC(=O)Nc1ccc(OCC(O)Cn2cnc3ccccc32)cc1 (stereo not given),-2.9,0.6,1.1,9717,1.8,29.7
CS(=O)(=O)Cc1ccc(C(=O)N(CCc2ccccc2)Cc2ccccc2)cc1,-3.9,-2.3,0.5,?,-17.1,-1.6
CCn1ncc(C2=NOC(C(=O)Nc3ccc(C)cc3)C2)c1C (stereo not given),0.6,0.0,-0.8,4558,13.1,-8.0
O=C(c1ccc(-n2cccc2)cc1)N1CCN(Cc2ccccc2)CC1,-15.6,0.6,3.3,6926,-5.3,32.7
